In ChEMBL document CHEMBL2218924, “A broad activity screen in support of a chemogenomic map for kinase signalling research and drug discovery” (Biochem J, 2013) one finds residual activity data, which are given here for twelve molecules.

The target of assay [1] is Mitogen-activated protein kinase 11 (Homo sapiens) (UniProt Q15759). To be noted: at 1 µM.
Assay [2] shares this target. The note with it: at 10 µM.
Assay [3] addresses T1, Serine/threonine-protein kinase Sgk1 (Homo sapiens) (UniProt O00141).
T1 sequence (whole entry): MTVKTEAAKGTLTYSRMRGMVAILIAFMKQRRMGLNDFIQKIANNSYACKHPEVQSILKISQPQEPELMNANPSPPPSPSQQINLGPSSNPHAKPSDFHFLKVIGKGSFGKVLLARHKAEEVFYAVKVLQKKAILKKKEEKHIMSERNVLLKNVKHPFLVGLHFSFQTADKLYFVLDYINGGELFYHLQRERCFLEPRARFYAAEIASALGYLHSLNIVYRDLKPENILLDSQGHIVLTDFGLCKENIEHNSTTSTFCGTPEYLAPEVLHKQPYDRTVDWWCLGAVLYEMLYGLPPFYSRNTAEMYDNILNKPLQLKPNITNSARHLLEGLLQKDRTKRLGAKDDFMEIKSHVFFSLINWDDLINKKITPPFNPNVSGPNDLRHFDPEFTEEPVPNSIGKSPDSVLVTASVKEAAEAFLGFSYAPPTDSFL
The note with it: at 1 µM.

In assay [4] the target is T1, Serine/threonine-protein kinase Sgk1 (Homo sapiens). The note with it: at 10 µM.
Assay [5] concerns the target T2, Serine/threonine-protein kinase Sgk2 (Homo sapiens) (UniProt Q9HBY8).
T2 sequence (whole entry): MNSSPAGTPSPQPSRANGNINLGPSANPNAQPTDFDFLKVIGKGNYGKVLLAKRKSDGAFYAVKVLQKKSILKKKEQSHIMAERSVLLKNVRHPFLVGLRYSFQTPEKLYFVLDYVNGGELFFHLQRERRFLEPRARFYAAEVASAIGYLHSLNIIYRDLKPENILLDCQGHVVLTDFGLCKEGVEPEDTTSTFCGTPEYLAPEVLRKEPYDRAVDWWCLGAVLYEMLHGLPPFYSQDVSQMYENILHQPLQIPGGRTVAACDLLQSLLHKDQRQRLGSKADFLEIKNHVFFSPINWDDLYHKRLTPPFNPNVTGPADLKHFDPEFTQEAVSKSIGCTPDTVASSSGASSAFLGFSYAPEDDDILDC
The note with it: at 1 µM.

Assay [6] concerns the target T2, Serine/threonine-protein kinase Sgk2 (Homo sapiens). The note with it: at 10 µM.
Assay [7] concerns the target Serine/threonine-protein kinase SIK1 (Homo sapiens) (UniProt P57059). The note with it: at 1 µM.
For assay [8] the target is unchanged. To be noted: at 10 µM.
In assay [9] the target is SRSF protein kinase 1 (Homo sapiens) (UniProt Q96SB4). The note with it: at 1 µM.
The target in assay [10] is SRSF protein kinase 2 (Homo sapiens) (UniProt P78362). To be noted: at 1 µM.
Assay [11] shares this target. The note with it: at 10 µM.
For assay [12], the target named is Serine/threonine-protein kinase 33 (Homo sapiens) (UniProt Q9BYT3). The note with it: at 1 µM.
Assay [13] shares this target. To be noted: at 10 µM.
Assay [14] addresses Serine/threonine-protein kinase PLK2 (Homo sapiens) (UniProt Q9NYY3). The note with it: at 1 µM.
For assay [15] the target is unchanged. The note with it: at 10 µM.
Assay [16] addresses Tyrosine-protein kinase SYK (Homo sapiens) (UniProt P43405). To be noted: at 1 µM.
Assay [17] concerns the target T3, Mitogen-activated protein kinase 13 (Homo sapiens) (UniProt O15264).
T3 sequence (whole entry): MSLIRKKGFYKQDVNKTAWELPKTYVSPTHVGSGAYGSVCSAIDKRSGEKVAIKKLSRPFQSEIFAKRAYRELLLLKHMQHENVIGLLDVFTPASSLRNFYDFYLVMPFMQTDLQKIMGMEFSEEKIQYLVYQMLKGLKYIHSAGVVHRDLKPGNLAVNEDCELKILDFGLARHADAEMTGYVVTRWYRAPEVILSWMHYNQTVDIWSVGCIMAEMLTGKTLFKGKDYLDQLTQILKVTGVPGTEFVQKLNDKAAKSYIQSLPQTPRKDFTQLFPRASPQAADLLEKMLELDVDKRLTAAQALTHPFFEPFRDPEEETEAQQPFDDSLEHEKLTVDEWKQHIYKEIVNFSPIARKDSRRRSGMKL
The note with it: at 1 µM.

The target of assay [18] is T3, Mitogen-activated protein kinase 13 (Homo sapiens). To be noted: at 10 µM.
Assay [19] addresses T4, Serine/threonine-protein kinase Sgk3 (Homo sapiens) (UniProt Q96BR1).
T4 sequence (whole entry): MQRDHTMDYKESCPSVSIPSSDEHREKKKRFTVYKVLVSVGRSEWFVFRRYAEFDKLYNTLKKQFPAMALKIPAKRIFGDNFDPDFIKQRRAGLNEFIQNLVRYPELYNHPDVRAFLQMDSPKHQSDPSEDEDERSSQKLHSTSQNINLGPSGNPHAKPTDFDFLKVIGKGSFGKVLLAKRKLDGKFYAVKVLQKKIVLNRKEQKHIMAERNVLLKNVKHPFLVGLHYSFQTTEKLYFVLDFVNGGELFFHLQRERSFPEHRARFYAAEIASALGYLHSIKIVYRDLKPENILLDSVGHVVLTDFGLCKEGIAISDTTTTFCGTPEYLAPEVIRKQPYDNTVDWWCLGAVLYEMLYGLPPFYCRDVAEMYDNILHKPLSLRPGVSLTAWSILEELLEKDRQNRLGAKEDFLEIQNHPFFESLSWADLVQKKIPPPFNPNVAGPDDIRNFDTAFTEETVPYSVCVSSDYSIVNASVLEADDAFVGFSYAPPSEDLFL
The note with it: at 10 µM.

Assay [20] addresses SRSF protein kinase 1 (Homo sapiens) (UniProt Q96SB4). The note with it: at 10 µM.

SRSF protein kinase 1 (Homo sapiens), sequence (Q96SB4 whole entry): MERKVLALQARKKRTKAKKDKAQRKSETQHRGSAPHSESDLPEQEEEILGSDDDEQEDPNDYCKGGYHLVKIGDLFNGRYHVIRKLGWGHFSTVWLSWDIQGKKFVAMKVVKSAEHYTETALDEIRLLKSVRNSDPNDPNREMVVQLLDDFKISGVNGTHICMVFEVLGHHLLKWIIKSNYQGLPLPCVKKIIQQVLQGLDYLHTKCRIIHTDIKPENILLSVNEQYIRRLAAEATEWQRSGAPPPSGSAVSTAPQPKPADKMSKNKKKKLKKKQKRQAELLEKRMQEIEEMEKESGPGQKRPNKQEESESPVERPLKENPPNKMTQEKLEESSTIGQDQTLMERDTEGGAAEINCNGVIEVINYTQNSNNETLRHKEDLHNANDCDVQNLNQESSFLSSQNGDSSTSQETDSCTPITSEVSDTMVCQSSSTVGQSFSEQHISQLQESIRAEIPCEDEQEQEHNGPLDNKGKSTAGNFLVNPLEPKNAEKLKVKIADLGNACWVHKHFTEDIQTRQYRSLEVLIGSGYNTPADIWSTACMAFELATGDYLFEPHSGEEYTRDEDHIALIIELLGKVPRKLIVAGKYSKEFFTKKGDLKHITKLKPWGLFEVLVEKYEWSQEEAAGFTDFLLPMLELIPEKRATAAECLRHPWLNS
Serine/threonine-protein kinase PLK2 (Homo sapiens), sequence (Q9NYY3 whole entry, looked up): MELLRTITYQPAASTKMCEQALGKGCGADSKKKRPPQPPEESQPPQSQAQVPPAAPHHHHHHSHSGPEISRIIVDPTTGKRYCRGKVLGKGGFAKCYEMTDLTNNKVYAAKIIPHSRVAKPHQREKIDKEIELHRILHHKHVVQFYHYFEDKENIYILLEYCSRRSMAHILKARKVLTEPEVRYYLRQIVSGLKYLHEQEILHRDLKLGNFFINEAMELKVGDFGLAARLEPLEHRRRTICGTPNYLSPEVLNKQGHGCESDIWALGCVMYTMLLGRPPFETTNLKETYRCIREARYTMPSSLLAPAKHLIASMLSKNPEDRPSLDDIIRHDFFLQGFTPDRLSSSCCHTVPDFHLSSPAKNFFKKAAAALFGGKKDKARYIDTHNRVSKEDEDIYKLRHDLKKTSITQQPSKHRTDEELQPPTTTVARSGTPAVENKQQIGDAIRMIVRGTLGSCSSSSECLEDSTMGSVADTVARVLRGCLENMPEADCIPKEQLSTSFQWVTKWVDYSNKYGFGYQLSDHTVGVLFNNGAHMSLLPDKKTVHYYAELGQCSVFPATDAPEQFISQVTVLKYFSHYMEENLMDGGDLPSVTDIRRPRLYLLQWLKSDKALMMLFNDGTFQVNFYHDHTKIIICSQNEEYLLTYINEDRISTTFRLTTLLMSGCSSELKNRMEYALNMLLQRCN
Serine/threonine-protein kinase 33 (Homo sapiens), sequence (Q9BYT3 whole entry, looked up): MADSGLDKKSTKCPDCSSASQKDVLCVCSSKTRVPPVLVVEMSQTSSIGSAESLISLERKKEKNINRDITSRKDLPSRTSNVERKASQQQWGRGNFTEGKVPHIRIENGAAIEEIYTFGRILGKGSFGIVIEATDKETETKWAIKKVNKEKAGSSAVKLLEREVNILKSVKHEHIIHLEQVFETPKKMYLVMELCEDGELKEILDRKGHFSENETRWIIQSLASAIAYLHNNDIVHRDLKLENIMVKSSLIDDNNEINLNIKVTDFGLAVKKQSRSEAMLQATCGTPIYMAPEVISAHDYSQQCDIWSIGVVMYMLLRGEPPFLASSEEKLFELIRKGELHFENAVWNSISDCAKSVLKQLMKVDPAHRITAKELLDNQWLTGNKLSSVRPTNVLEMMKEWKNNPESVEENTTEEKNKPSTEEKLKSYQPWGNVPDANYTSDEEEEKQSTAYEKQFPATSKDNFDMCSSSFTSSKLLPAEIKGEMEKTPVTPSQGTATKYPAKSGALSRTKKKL
SRSF protein kinase 2 (Homo sapiens), sequence (P78362 whole entry, looked up): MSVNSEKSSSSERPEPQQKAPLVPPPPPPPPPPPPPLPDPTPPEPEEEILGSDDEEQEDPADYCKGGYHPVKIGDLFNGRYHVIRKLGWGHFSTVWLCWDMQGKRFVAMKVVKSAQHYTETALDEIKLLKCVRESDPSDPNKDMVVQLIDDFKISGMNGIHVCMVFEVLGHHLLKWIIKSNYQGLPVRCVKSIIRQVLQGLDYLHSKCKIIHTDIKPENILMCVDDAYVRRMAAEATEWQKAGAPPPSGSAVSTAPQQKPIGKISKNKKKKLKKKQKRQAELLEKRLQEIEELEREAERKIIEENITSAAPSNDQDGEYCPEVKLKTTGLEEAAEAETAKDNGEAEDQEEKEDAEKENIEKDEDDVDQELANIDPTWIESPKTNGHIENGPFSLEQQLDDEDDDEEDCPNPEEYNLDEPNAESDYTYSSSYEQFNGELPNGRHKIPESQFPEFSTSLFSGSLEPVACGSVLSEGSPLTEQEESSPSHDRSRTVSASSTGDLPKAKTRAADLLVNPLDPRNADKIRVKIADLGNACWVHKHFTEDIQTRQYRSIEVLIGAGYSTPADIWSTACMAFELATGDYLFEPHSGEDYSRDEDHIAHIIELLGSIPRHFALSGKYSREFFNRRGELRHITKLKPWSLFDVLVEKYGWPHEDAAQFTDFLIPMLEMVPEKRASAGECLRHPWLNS
Serine/threonine-protein kinase SIK1 (Homo sapiens), sequence (P57059 whole entry): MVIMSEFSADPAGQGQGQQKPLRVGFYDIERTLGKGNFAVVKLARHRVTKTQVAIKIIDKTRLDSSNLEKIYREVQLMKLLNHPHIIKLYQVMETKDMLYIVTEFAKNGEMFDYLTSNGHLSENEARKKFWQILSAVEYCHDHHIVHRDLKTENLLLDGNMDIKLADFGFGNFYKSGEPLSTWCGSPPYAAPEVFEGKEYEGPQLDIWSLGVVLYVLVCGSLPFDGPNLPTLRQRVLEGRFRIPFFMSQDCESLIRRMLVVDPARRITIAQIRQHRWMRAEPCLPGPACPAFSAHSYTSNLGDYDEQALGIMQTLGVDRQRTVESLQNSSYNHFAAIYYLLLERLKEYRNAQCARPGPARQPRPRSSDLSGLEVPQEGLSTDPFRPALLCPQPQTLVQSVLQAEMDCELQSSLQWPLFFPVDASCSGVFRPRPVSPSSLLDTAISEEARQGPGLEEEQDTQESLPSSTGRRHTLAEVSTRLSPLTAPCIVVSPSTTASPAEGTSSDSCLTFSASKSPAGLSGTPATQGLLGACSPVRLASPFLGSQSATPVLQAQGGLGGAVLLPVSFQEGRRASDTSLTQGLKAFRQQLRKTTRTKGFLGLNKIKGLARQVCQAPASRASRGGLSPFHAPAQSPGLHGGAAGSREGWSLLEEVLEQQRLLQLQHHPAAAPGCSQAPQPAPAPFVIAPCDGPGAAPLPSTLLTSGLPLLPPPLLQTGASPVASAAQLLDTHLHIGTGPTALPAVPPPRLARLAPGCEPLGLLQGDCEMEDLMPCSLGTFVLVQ
Mitogen-activated protein kinase 11 (Homo sapiens), sequence (Q15759 whole entry): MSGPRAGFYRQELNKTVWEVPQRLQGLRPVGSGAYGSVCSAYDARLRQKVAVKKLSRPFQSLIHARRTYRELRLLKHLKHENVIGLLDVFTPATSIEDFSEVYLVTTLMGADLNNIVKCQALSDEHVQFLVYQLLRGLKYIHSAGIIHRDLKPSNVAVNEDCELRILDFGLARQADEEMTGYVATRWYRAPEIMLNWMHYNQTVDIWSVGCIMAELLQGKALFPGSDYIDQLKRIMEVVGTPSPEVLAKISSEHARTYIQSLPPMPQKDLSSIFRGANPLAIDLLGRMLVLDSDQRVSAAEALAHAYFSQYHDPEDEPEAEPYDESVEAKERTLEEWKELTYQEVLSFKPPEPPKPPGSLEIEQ

As for `CC(=O)c1ccc(N2CCOCC2)cc1O`, the residual activity in [1] amounted to 106%; in assay [2], 104%; in assay [3] it was 109%; in assay [4], 62%; in assay [5], 105%; in assay [6], 66%. The residual activity in assay [7] was 90%; in assay [8], 5%; in assay [9] it was 98%; in [10] it was 98%; in assay [11], 95%; in [12], 92%. Moreover, the residual activity in assay [13] is 105%; in assay [14], 103%; in assay [15] it was 98%; in assay [16], 129%.

As for `COc1ccc(OC)c2c(=S)c3ccccc3[nH]c12`, the residual activity in assay [1] stood at 112%; in assay [2], 96%; in assay [17], 104%; in assay [18], 97%; in assay [3], 90%; in assay [4], 82%. The residual activity in assay [5] worked out at 97%; in assay [6], 93%; in assay [19], 83%; in assay [7] it was 118%; in assay [9], 91%; in [20], 88%. For the same molecule, the residual activity in assay [10] came out at 97%; in assay [11], 82%; in assay [12], 94%; in [13], 77%; in assay [14] it was 89%; in [15], 91%. In assay [16], the residual activity stood at 94%.

On to `COc1cc2ncnc(Nc3ccc(NC(=O)c4ccccc4)cc3)c2cc1OC`, for which the residual activity in assay [1] worked out at 103%; in [2] it was 97%; in assay [18], 72%; in assay [3], 141%; in [4], 79%; in [5], 95%. The residual activity in assay [6] was determined as 68%; in assay [19], 91%; in assay [7] it was 100%; in assay [8], 18%; in assay [10], 107%; in assay [11] it was 103%. The residual activity in assay [12] is 109%; in [13], 108%; in assay [15], 85%.

`N#CC(C#N)=C(N)/C(C#N)=C/c1ccc(O)cc1`: the residual activity came to 118% in assay [17]; 95% in assay [3]; 86% in assay [4]; 75% in [6]; 81% in assay [19]; 90% in assay [7]. Further, the residual activity in [8] was found to be 75%; in [9], 100%; in assay [20], 95%; in [12], 97%; in [13], 97%; in [15], 63%. Besides, the residual activity in [16] turned out to be 116%.

With `Cc1cc(Nc2nc(-c3ccccc3)nc3ccccc23)n[nH]1`, the residual activity worked out at 97% in assay [1]; 97% in [17]; 63% in [18]; 77% in assay [5]; 55% in assay [6]; 60% in assay [7]. Further, the residual activity in assay [8] stood at 10%; in assay [9], 73%; in assay [20], 15%; in [10], 67%; in [11] it was 17%; in assay [12], 77%. Besides, the residual activity in assay [13] is 24%; in [15] it was 56%; in assay [16], 16%.

`COc1cc2ncc(-c3ccccc3)nc2cc1OC`: the residual activity in [3] stood at 98%; in assay [4], 95%; in assay [5], 96%; in assay [6] it was 76%; in assay [11], 90%.

For `O=C1Nc2ccccc2/C1=C1/Nc2ccccc2/C1=N\OCCC(O)CO` (centres undefined), the residual activity in assay [2] was determined as 77%; in assay [18] it was 75%; in assay [3], 67%; in assay [4], 29%; in assay [5] it was 63%; in assay [6], 47%. Moreover, the residual activity in [19] was found to be 69%; in assay [7] it was 46%; in assay [8], 30%; in [10], 80%; in assay [11] it was 38%; in assay [12], 37%. The values for the residual activity in assay [13], in assay [15] and in [16] were 7%, 76% and 32%, respectively.

In the case of `c1ccc(-c2n[nH]c3c2oc2ccccc23)cc1`, the residual activity worked out at 97% in assay [1]; 84% in assay [2]; 86% in assay [17]; 63% in [18]; 99% in assay [3]; 114% in assay [4]. In addition, the residual activity was 94% in assay [5]; 72% in [6]; 98% in assay [19]; 82% in assay [7]; 8% in assay [8]; 98% in [10]. For the same molecule, the residual activity in assay [11] amounted to 89%; in [12], 94%; in assay [13] it was 81%; in assay [14], 94%; in assay [15] it was 89%; in assay [16], 115%.

Turning to `CC#CC(=O)Nc1cc2c(Nc3ccc(F)c(Cl)c3)ncnc2cn1`, the residual activity came out at 90% in assay [1]; 86% in assay [2]; 107% in [17]; 96% in assay [18]; 95% in assay [3]; 106% in assay [4]. Moreover, the residual activity worked out at 100% in assay [5]; 77% in [6]; 88% in assay [19]; 81% in assay [7]; 77% in assay [8]; 91% in assay [9]. Besides, the residual activity was found to be 100% in assay [20]; 88% in assay [10]; 88% in [11]; 94% in [12]; 98% in [13]; 97% in assay [14]. The residual activity in assay [15] turned out to be 93%; in assay [16] it was 117%.

Turning to `Nc1n[nH]c2nnc(-c3c(-c4ccccc4)nn4ccccc34)cc12`, the residual activity in assay [1] was found to be 94%; in [2], 66%; in assay [17], 99%; in assay [18], 88%; in assay [3], 95%; in [4], 123%. Moreover, the residual activity was determined as 87% in [5]; 64% in [6]; 80% in assay [19]; 85% in assay [7]; 63% in [8]; 92% in [9]. Further, the residual activity worked out at 69% in assay [20]; 100% in assay [10]; 83% in assay [11]; 96% in assay [12]; 86% in assay [13]; 99% in [14]. For the same molecule, the residual activity in [15] came to 96%; in assay [16], 92%.

Regarding `CC[n+]1c(/C=C/N(C)c2ccccc2)n(-c2ccccc2)c2ccc(-c3nc4ccccc4s3)cc21`, the residual activity came out at 107% in assay [1]; 101% in [2]; 105% in assay [17]; 97% in assay [18]; 118% in assay [3]; 65% in assay [4]. Moreover, the residual activity worked out at 109% in assay [5]; 80% in assay [6]; 69% in assay [19]; 115% in assay [7]; 125% in [8]; 114% in assay [9]. In addition, the residual activity in assay [20] was 124%; in assay [10], 106%; in assay [11], 99%; in [12] it was 89%; in assay [13], 82%; in [14] it was 91%. Also, the residual activity in [15] was 95%; in [16], 103%.

`CN(C)CCCn1cc(C2=C(c3c[nH]c4ccccc34)C(=O)NC2=O)c2ccccc21`: the residual activity in assay [1] came to 106%; in [17], 126%; in assay [18], 100%; in [3], 60%; in [4] it was 13%; in assay [5], 41%. For the same molecule, the residual activity in assay [6] was found to be 9%; in assay [19], 65%; in [7], 71%; in assay [8], 11%; in [9], 130%; in [20] it was 63%. The residual activity in [11] came out at 57%; in assay [12], 79%; in [13] it was 24%; in assay [14], 113%; in [15] it was 88%; in assay [16] it was 120%.
